High-throughput results deposited in PubChem by National Center for Advancing Translational Sciences (NCATS).
This is a sample that favours compounds with a hit; in the whole collection about 12% have one here.
Cycloheximide cs: counter-screen hit for Shiga toxin inhibitors, cycloheximide; hit rate 12% among 300,000; max response, %; AID 2314; cell reporter, cycloheximide protein synthesis inhibition counterscreen; in the data active = max response mostly above about 13%, no sharp cut-off; inactive = mostly below about 14%; note: read at 38.3 µM for the half of the compounds with a filed dose; 0% is about no effect
SARS PLP yeast: inhibitors of SARS-CoV papain-like protease in yeast. hit rate 0.19% among 330,000. AID 485353. S. cerevisiae expressing SARS-CoV PLpro, growth rescue. Potency, µM (titrated, usually from 32.9 µM), for the others: at the highest dose activity, positive = growth rescue, usual class: activators; note: potency is the fitted concentration of half-maximal effect; 0% is about no effect; nearly all actives have a fitted effect of over 55% in size
Shiga toxin inh: blocks Shiga toxin action in Vero cells; inhibition, % at 38.7 µM; Vero cells, Shiga toxin protein synthesis inhibition reporter; hit rate 9.2% among 290,000; in the data active = inhibition mostly above about 28%, no sharp cut-off; inactive = mostly below about 43%; note: 0% is about no effect
NS1 function inh: blocks influenza NS1 protein function. hit rate 0.4% among 270,000. AID 2326. Potency, µM (top dose mostly 46.1 µM), for the others: at the top dose activity, positive = more growth; note: potency is the fitted concentration of half-maximal effect; actives are rising curves; nearly all actives have a fitted effect of over 50% in size
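OD600 was taken as the measure of yeast growth restored by compound in an NS1-expressing S. cerevisiae strain. Cells had been washed out of glucose medium and diluted 1:100 into galactose -URA medium, pH 6.0.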
An asterisk follows results filed as active; ? = inconclusive; . = no result shown; + = active, no number. Unless noted, calls come from the whole dose curve.

SMILES	Cycloheximide cs	SARS PLP yeast	Shiga toxin inh	NS1 function inh
O=C(Cc1ccc(Br)cc1)Nc1ccc2[nH]ncc2c1	-1	-2%	.	1%
CC(C)CNC(=O)c1cc(-c2ccco2)on1	35*	1%	+	-13%
COc1ccc(OCC(=O)OCC(=O)NC2CCCCC2C)cc1 (centres undefined)	.	-2%	.	.
CCN(CCNC(=O)CS(=O)(=O)Cc1nc(-c2cccc(OC)c2)oc1C)c1ccccc1	6	-17%	-2	-39%
O=C(c1cc(-c2ccc(F)cc2)on1)N1CCCc2ccccc21	46*	-4%	64*	.
CCc1ccc(Nc2nnc(SCC(=O)N(C)C3CCS(=O)(=O)C3)s2)cc1 (centres undefined)	17*	-1%	23	-5%
O=C(CCCCCCCC(=O)c1ccccc1)c1ccccc1	7	1%	-5	-4%
O=C(NCCCN1CCOCC1)c1c(-c2ccccc2)sc2ccccc12	.	-2%	.	.
Cc1ccc(-c2nc3c4ccccc4ccn3c2CN2CCCCC2)cc1	32*	1%	59*	-1%
C/C(CC(=O)Nc1ccc2c(c1)OCCO2)=N\NC(=O)c1ccccc1F	30*	-6%	79*	-6%
CCOC(=O)N1CCN(C(=O)c2nc3ccccc3s2)CC1	34*	-3%	73*	-6%
CN(C)c1cccc(C(=O)Nc2ccc(N3CCOCC3)cc2)c1	23*	-1%	77	-1%
O=C(O)c1ccccc1-c1nc2ccccc2[nH]1	1	-1%	39	.
COc1cccc(CN2CC(C(=O)N(C)CCCC3CCCC3)CCC2=O)c1 (centres undefined)	6	5%	15	-4%
O=C(COC(=O)Cn1cnc2ccccc21)Nc1cc2c(cc1Cl)C(=O)c1ccccc1C2=O	37*	-1%	50*	-35%
Cc1cc(C(=O)OCC(=O)Nc2ncc(C(F)(F)F)cc2Cl)c(C)o1	12	-5%	36	-4%
Clc1ccc(C#Cc2cccnc2)cc1	.	-3%	.	.
Cc1ccccc1C(=O)Nc1ccc(N2CCN(C)CC2)nc1	22*	0%	52	.
CC(C)(C)NC(=O)CN(C(=O)CS(=O)CC(=O)Nc1ccc(F)cc1)c1ccc(F)c(Cl)c1 (centres undefined)	-2	5%	50	4%
COc1ccc(-c2noc(CCC(=O)Nc3ccc(C)c(C)c3)n2)cc1	15*	2%	34	-15%
COCc1[nH][nH]c(=O)c1/C=N/N1CCOCC1	-3	0%	-6	.
COCCCNC(=O)c1ccc2c(c1)nc(C)n2-c1cccc(C)c1	-4	0%	-6	-2%
CN(C)c1ccc(/C=C/c2cccc[n+]2[O-])cc1	33*	0%	59*	-4%
CCOC(=O)CNC(=O)CSc1ncnc2c1cnn2-c1ccc(C)cc1	0	0%	-4	1%
Nc1c(C=C2C=CC(=O)C=C2)c(=O)nc2snc(SCc3ccccc3)n12	33*	0%	47*	?
SMILES	Cycloheximide cs	SARS PLP yeast	Shiga toxin inh	NS1 function inh
CC(OC(=O)c1nc(Cl)ccc1Cl)C(=O)Nc1ccc2c(c1)OCCO2 (centres undefined)	.	7%	.	.
CN(C)CCN(C(=O)c1ccc(N2C(=O)CCC2=O)cc1)c1nc2cc3c(cc2s1)OCCO3	38*	-1%	60*	.
Cc1cc(C)n(CCN(C)C(=O)CCc2nnc(-c3ccc4c(c3)OCO4)o2)n1	9.7*	1%	48	3%
COCCn1c(C)cc(C(=O)CSc2nc(C)c(C)c(C)n2)c1C	11	1%	24	.
COc1cc(S(=O)(=O)N2CCOCC2)cc(C(=O)NCC(c2cccs2)N2CCOCC2)c1OC (centres undefined)	.	-4%	.	.
CCCCCc1c(O)nc(SCCN2CCOCC2)[nH]c1=O	4	0%	-19	7%
Cc1c(O)ccc(C(=O)COc2ccccc2F)c1O	30*	-6%	86*	-42%
CCC(C)Nc1nc(-c2c[nH]c3ccccc23)cs1 (centres undefined)	31*	-3%	15	0%
O=C(CSc1ccc(-c2ccccn2)nn1)Nc1ccc(F)c(F)c1	25	?	9	-37%
Cc1occc1C(=O)NNC(=S)NCc1ccccc1	-1	0%	-9	11%
O=C(CSCc1ccco1)c1cccs1	39*	2%	82*	0%
CCOC(=O)C(C)Sc1cc(CS(=O)(=O)c2ccccc2)nc(-c2ccccc2)n1 (centres undefined)	-2	-7%	-7	17%
N/C(Cc1ccc(Cl)cc1Cl)=N\OC(=O)Cc1ccccc1	20*	-115%	22	-34%
Cc1nnc(NCc2ccco2)s1	3	5%	-13	1%
O=C1CCN(CCc2ccccc2)CCN1[C@H](CSc1ccccc1)c1ccccc1	15*	-15%	13	-50%
O=C(Nc1cccc(F)c1)Nc1ccc(Cl)cn1	24*	-7%	38*	-9%
CN(C)S(=O)(=O)Oc1cccc(C(=O)Nc2ccccc2Cl)c1	41*	0%	93*	-60%
CS(=O)(=O)N1CCC(C(=O)Nc2ccc(Cl)c(Cl)c2)CC1	16	0%	17	0%
CC(C)N(Cc1nccn1C)C(=O)c1cc(COc2cccc(C(F)(F)F)c2)on1	-6	1%	-4	-2%
Cc1ccc(Nc2nc(-c3ccc(O)c(O)c3)cs2)nc1	62*	2%	113*	13%
CC1CCCC(C)N1C(=O)COc1ccc(F)cc1 (centres undefined)	26*	-1%	12	0%
O=C(O)CCc1nc(-c2cccs2)no1	-2	1%	-17	-14%
Cc1cccnc1Nc1nc(-c2ccccn2)cs1	47*	-13%	126*	-145%
Cc1nc(/C(N)=N/OC(=O)c2cccc(Cl)c2)c(C(F)(F)F)o1	11*	-2%	37	-4%
CC(=O)c1sc(Nc2ccc(C)cc2)nc1C	15	-5%	13	.
SMILES	Cycloheximide cs	SARS PLP yeast	Shiga toxin inh	NS1 function inh
O=P(O)(O)c1ccccc1OCCOCCOCCOCCOc1ccccc1P(=O)(O)O	42*	-3%	47	.
COc1ccc(-c2oc3ccccc3c2C(=O)OCc2ccc(O)cc2)cc1	24*	2%	28*	0%
C#CCn1c(=NC(=O)c2ccc(Br)s2)sc2cc(NC(C)=O)ccc21	4	13%	10	-3%
COc1ccc2c(c1)oc(=O)c1ccccc12	33*	-1%	71*	-7%
CCOc1cc(/C=N/NC(=O)c2c(-c3ccccc3)noc2C)ccc1O	3	3%	3	.
Nc1nc2ccc(Cc3ccncc3)cc2s1	20*	1%	78*	0%
O=C(Nc1ccccc1F)Nc1ccc([N+](=O)[O-])cc1Cl	9.8*	0%	29*	-2%
O=C(Nc1ccc(F)cc1F)c1csc(-c2ccncc2)n1	27*	-1%	15	-1%
CC(/C=C1\SC(=S)N(CCC(=O)Nc2nc(C)cs2)C1=O)=C\c1ccccc1	-5	-1%	-3	-3%
CCNC(=O)n1nccc1C(C)Oc1ccc(Cl)cc1 (centres undefined)	-3	-3%	9	-39%
O=C(COc1ccc(Br)cc1)Nc1nc(-c2cccnc2)cs1	1	0%	-4	-1%
Cc1nc2ccc(-c3ccccc3)cc2o1	53*	-22%	63	3%
COC(=O)c1ccc(CN2CCCC(CO)(Cc3ccc(F)cc3F)C2)cc1 (centres undefined)	2	-9%	-3	12%
O=C(O)c1cccc(NC(=O)c2cccc(S(=O)(=O)N3CCc4ccccc4C3)c2)c1	-2	1%	-12	15%
